# The supplement of paper PMC6555819
# How the values were obtained:
# Test in all cases: PBM binding z-score (relative to random genomic background probes); higher = stronger binding; sequences stand for … in GC…GCGATTGACAGCGTAGAATGAAGG
# [1] = test system: RARb homodimer (NR concentration 270 nM)
# In short: (§1)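 On custom Agilent 4×180K arrays, double-stranded probes with 34-nt variable regions carried direct-repeat seeds, single-nucleotide variants, half-site ablations or random human genomic background. Ligand-free nuclear receptor dimers were applied for 1 h, and binding was read with antibodies against each partner (one per run). Binding z-scores come from regression-normalized fluorescence, with the random background probes as reference.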
# [2] = test system: RARg:RXRa (NR concentration 270 nM, RXRa partner concentration 90 nM)
# In short: as §1
# [3] = test system: RARg homodimer (NR concentration 270 nM)
# In short: as §1
# [4] = test system: RXRa DBDmut IVT, anti-RXR (DBD mutation: RXRa K156A/R161A, NR concentration 90 nM)
# In short: as §1
# [5] = test system: RXRa homodimer (NR concentration 180 nM)
# In short: as §1
# [6] = test system: THRa:RXRa (NR concentration 90 nM, RXRa partner concentration 90 nM)
# In short: as §1
# [7] = test system: THRa homodimer (NR concentration 90 nM)
# In short: as §1
# [8] = test system: VDR:RXRa (NR concentration 270 nM, RXRa partner concentration 90 nM)
# In short: as §1
# [9] = test system: VDR homodimer (NR concentration 270 nM)
# In short: as §1
Sequence,PBM binding z-score [1],PBM binding z-score [2],PBM binding z-score [3],PBM binding z-score [4],PBM binding z-score [5],PBM binding z-score [6],PBM binding z-score [7],PBM binding z-score [8],PBM binding z-score [9]
CGAACTAGGTCATCAGGACAGTGAAGAGGTTGGA,3.22,4.14,4.73,1.67,2.99,3.38,1.97,1.89,0.876
CTAACTAGGTCAAAGGACAGTGAAAGGCGACGTA,3.08,4.05,4.84,1.68,2.97,2.58,0.419,1.3,0.409
ATATGTAGTTTAGGGTCATTCAGAAAGTAGGGAA,3.24,4.01,2.73,2.93,5.24,4.29,3.64,4.64,4.3
CAAGCTAGGTCAAGAGGTCAAAGTCCGCTTCCCG,5.7,8.34,7.66,2.58,8.24,4.31,2.36,5.9,3.64
CCTCCAAGGTCATAGGAGGTCAGTGAAGACAGAT,5.33,6.72,7.01,3.01,6.79,5.36,3.1,6.6,4.12
CTATGCAGGTTAAGGGGGTCATTCAGTTTGAAAG,3.8,5.13,4.11,2.38,6.2,3.91,2.28,7.5,5.99
ACTAGTTGGTCAGCTGAGGTCACACAAAATTCGG,4.3,4.32,4.78,1.52,4.23,5.01,5.35,4.79,3.83
CCTAGTGGGTCAGGAGGTCACACACCGGATATGA,4.61,6.26,5.86,-0.339,6.15,3.73,2.04,4.65,2.09
CGAACTAGGTCACCAGGACAATGAAGAGGTTGGA,3.4,4.27,5.1,1.58,3.35,3.7,2.12,2.21,0.459
CAGCCTAGGTGAGGGCCAGTATAGGAGGAACGTT,0.105,-0.107,0.177,-0.941,-0.128,0.00456,-0.223,-0.634,-0.734
ATATGTAGGTTAGGGTGATTCAGAAAGTAGGGAA,1.48,0.779,0.813,0.979,1.02,2,1.65,1.09,0.713
GCTTACGGGTCAAAGGTTATAACATGAATAGAAT,3.48,6.91,4.77,2.43,9.77,4.13,0.296,5.68,1.8
CGTCGGAGGACAACAGGAGGTCAGAGCTGCCAGA,3.63,3.83,3.69,0.531,2.26,2.98,1.12,2.05,1.79
ATATGTAGGTTAGGGTCATCCAGAAAGTAGGGAA,3.38,4.31,3.5,2.19,5.6,4.15,3.73,4.46,3.58
CCGAGTAGGATACGAGGGGGCATTCAGTGCGAAT,1.17,1.37,0.779,0.527,0.919,1.97,-0.158,3.32,2.57
TCTTATAGATCAATAGAGGTTAAGAAAGTGCGCT,1.22,1.04,0.633,0.906,1.75,2.49,0.125,2.03,0.336
CGTCAAAGTTCAACTAAGTTAACGTAAAGCACGC,4.02,5.7,6.78,4.7,5.2,4.32,0.349,5.16,3.74
TCTAGTTGGTCAAAGGCCACACACTCGAAATGCG,1.9,1.77,1.42,0.875,1.71,0.626,0.029,1.04,-0.00157
ATATGTCGGTTAGGGTCATTCAGAAAGTAGGGAA,3.22,3.91,3.09,2.46,4.81,4.36,3.4,4.56,4.14
CGAACTAGGTCAAAGGGCAGTGAAAGGCGACGTA,3.46,5.34,4.91,1.65,5.31,3.11,0.218,2.63,0.354
CAATGTAGGTTAAGGGGGTCATTCAGTTTGAAAG,4.09,5.27,3.94,3,5.94,3.9,2.81,7.74,6.76
ATATGTAGGTTAGGGTCATTCACAAAGTAGGGAA,3.69,3.98,3.1,2.7,5.07,4.38,2.96,4.61,3.86
CATCCAAGGTCAAAGGTCAGTGAAGAGATGACGG,5.65,8.8,7.95,4.08,10.2,4.93,2.74,6.71,4.15
CGAACTAGGTCAAATGACAGTGAAAGGCGACGTA,2.7,4.37,4.97,2.03,3.11,2.6,0.29,1.63,0.337
CGAACTAGGTCGAAGGACAGTGAAAGGCGACGTA,0.802,0.619,1.1,0.469,0.475,0.508,-0.399,-0.183,-0.311
CGGACTGGGGCAAAGGTTACCATACTCAGTACGA,2.31,3.75,1.9,0.0322,3.79,2.1,0.079,1.9,0.18

Sequence,PBM binding z-score [1],PBM binding z-score [2],PBM binding z-score [3],PBM binding z-score [4],PBM binding z-score [5],PBM binding z-score [6],PBM binding z-score [7],PBM binding z-score [8],PBM binding z-score [9]
GCTTACGGGTCAAAGGTTATGGCATGAATAGAAT,3.46,6.98,5.3,2.31,9.82,3.79,0.408,5.58,1.51
TCGAGTAGGGTACGGGGGCATTCAGGGATGAAGA,1.81,2.33,1.97,2.6,1.67,4.02,1.48,3.64,3.8
CCGACTGGGCCATTCAGAGGTCATTGATCATATG,3.91,4.49,3.13,1.43,3.85,3.01,1.22,3.7,3.2
CTATGTAGGTTAAGGGGGGCATTCAGTTTGAAAG,2.88,3.52,2.84,2.58,2.76,3.12,2.39,6.21,4.81
TTTAGTTGGTCAAAGGTCACACACTCGAAATGCG,5.1,7.25,6.17,1.17,8.07,4.04,2.03,5.36,2.6
GCTTACGGGTGAAAGGTTATAGCATGAATAGAAT,1.48,3.01,1.34,0.431,4.95,2.2,0.0422,2.17,-0.0188
TAGCCTAGGACATGCGGGCCAGTATAGTGTCGGC,-0.329,-0.38,0.0739,-1.32,-0.25,0.348,-0.342,-0.777,-1.08
CTCGAAAGGTCGGTTGAGGTGACTATACGGATAA,2.54,3.04,2.85,0.99,2.76,5.16,1.68,2.77,0.829
CGAACTAGGTCACCAGGACATTGAAGAGGTTGGA,3.54,4.42,5.21,1.95,3.45,3.48,2.06,2.31,1.1
CAAACTAGGTCAAAGGTCAGAGTCGAGCCAACCA,5.01,8.13,6.87,2.57,9.54,4.59,1.56,5.78,2.39
CTATGTAGGTTTAGGGGGTCATTCAGTTTGAAAG,3.42,4.23,3.14,2.35,4.8,3.52,1.9,6.29,5.35
CGAACTACGTCAAAGGACAGTGAAAGGCGACGTA,0.995,0.411,0.951,-0.164,0.202,0.0886,-0.314,-0.443,-0.351
TCGAGTAAGTTACGGGGGCATTCAGGGATGAAGA,1.15,1.48,0.746,1.48,1.4,3.54,0.682,3.01,3.03
CAAACTAGGCCAAGGTCAAAGTCGGTTTGTGCCA,3.85,4.2,4.17,2.06,3.91,3.77,2.36,4.19,3.23
ATATGTAGGTTTGGGTCATTCAGAAAGTAGGGAA,2.2,1.92,1.33,1.36,2.05,2.74,2.23,2.04,2.22
TCGATTAGGTTACGGGGGCATTCAGGGATGAAGA,2.92,3.79,3.07,2.95,3.17,4.36,2.54,4.31,4.05
CTATGTCGGTTAAGGGGGTCATTCAGTTTGAAAG,4.04,4.91,4.15,2.98,5.04,3.9,3.17,6.77,6.54
ATATGTAGGTTATCGGGTCATTCATTTTGCGCAT,3.18,3.28,2.49,1.65,3.49,3.53,2.79,3.52,3
ACTAGTTGGTCAGCTGAGGTCACACTCAATTCGG,4.47,3.93,4.09,1.5,3.92,5.01,4.85,4.54,3.27
AATACAGGGTGATCGTAGGCCAGAGTACGCACAG,0.66,0.545,0.556,-0.0921,0.57,1.73,0.135,0.0765,0.376
CCGAGTAGATTACGAGGGGGCATTCAGTGCGAAT,1.12,1.31,0.84,1.36,0.919,1.85,-0.0543,3.48,3.03
CTATGTAGGCTAAGGGGGTCATTCAGTTTGAAAG,3.39,4.23,2.53,1.96,4.7,3.45,1.51,6.41,4.02
CTATGTAGGTTAAGGGGGACATTCAGTTTGAAAG,1.99,1.81,1.7,1.47,1.39,2.23,1.37,4.95,2.64
TCGAGTAGGTTACAGGGGCATTCAGGGATGAAGA,1.64,1.1,0.679,0.69,1.29,2.65,0.735,1.67,1.42
ATATGTAGGCTAGGGTCATTCAGAAAGTAGGGAA,2.44,3.25,2.17,2,4.11,3.74,2.36,3.8,2.49
CTATGTAGGTAAAGGGGGTCATTCAGTTTGAAAG,3.55,4.43,2.93,2.5,5.6,3.66,1.73,6.95,6.01
